Reference: PubChem BioAssay (NCI)
This is part of a sample that, as a whole, favours compounds with a hit. Of some 79,000 tested, about 15% had one in any assay. Active and inactive are the calls of the source. No stated cut-off is given here; in the data, active means growth inhibition above about 70%; inactive means the rest.

What was measured:
[1] = NCI Yeast Anticancer Drug Screen. Data for the rad50 strain (AID 155);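 further: 0% = growth of vehicle-only cultures of the same strain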; conditions: S. cerevisiae rad50 strain growth inhibition; at 50.0 µM; hits give high values
Summary of the method: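 Compounds were tested on a yeast strain with an engineered DNA damage repair alteration; the reported value is growth inhibition normalised to vehicle treatment.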

[2] = NCI Yeast Anticancer Drug Screen. Data for the mec2-1 strain (AID 157); conditions: S. cerevisiae mec2-1 strain, at 50.0 µM, hits give high values
Summary of the method: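 Mutant yeast (mec2-1) grown with compound; growth inhibition relative to vehicle control reported.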

[3] = NCI Yeast Anticancer Drug Screen. Data for the sgs1 mgt1 strain (AID 161);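 further: 0% = growth of cultures given vehicle only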; conditions: S. cerevisiae sgs1 mgt1 strain, at 50.0 µM, hits give high values
Summary of the method: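 Percent growth inhibition was derived by comparing compound-exposed mutant yeast with vehicle-exposed cultures. The strain carries alterations in DNA damage repair.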

[4] = NCI Yeast Anticancer Drug Screen. Data for the cln2 rad14 strain (AID 165);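 further: 0% = growth equal to vehicle treated cultures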; conditions: S. cerevisiae cln2 rad14 strain, at 50.0 µM, hits give high values
Summary of the method: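 Readout is yeast growth inhibition versus vehicle-treated controls, using a strain with cln2 and rad14 alterations exposed to compound.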

[5] = NCI Yeast Anticancer Drug Screen. Data for the bub3 strain (AID 167); conditions: S. cerevisiae bub3 mutant strain, at 50.0 µM, hits give high values
Summary of the method: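 Growth of a checkpoint-deficient yeast mutant is measured after compound exposure. Values represent inhibition relative to vehicle.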

[6] = NCI Yeast Anticancer Drug Screen. Data for the mlh1 rad18 strain (AID 175); conditions: S. cerevisiae mlh1 rad18 strain growth inhibition; at 50.0 µM; hits give high values
Summary of the method: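 Genetically defined yeast (DNA repair-deficient) exposed to compounds; growth inhibition determined relative to vehicle.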

Measured: growth inhibition

Cc1nc(N)nc(CCC(=O)Nc2cccc(C(F)(F)F)c2)c1-c1ccc(Cl)cc1
inactive: [1] 12.2% | [2] -2.9% | [3] 6.7% | [4] 7.45% | [5] -3.6% | [6] 11.1%

CC(C)CCOC(=O)c1ccccc1OC(=O)Nc1ccc(Cl)cc1[N+](=O)[O-]
inactive: [1] -18.9% | [2] -16.3% | [3] -20.4% | [4] -41.4% | [5] 0.05% | [6] -11.3%

C=CCOC(=O)Nc1ccc(S(=O)(=O)N(CCC)CCC)cc1
inactive: [1] -13.3% | [2] -33% | [3] 32% | [4] -23.4% | [5] -14.7% | [6] -17.2%

N=C(N)c1cc(Cl)c(OCc2ccccc2)c(Cl)c1
inactive: [1] 9.7% | [2] -12.7% | [3] 1.15% | [4] -10.7% | [5] 3.85% | [6] 12.8%

COc1ccc(COC(=O)Nc2cccc(Cl)c2)cc1OC
inactive: [1] -11.5% | [2] 30% | [3] 20.1% | [4] -24.2% | [5] 30.8% | [6] 35.8%

N#C/C(=C\Nc1ccccn1)C(=O)c1ccco1
inactive: [1] 6.85% | [2] -19.8% | [3] -19.6% | [4] -0.5% | [5] -55.9% | [6] -3.05%

FC(F)(c1nnnn1Cc1ccccc1)C(F)(F)C(F)(F)C(F)(F)C(F)(F)C(F)(F)C(F)(F)C(F)(F)c1nnnn1Cc1ccccc1
inactive: [1] 10.2% | [2] 13.7% | [3] -11.7% | [4] -2.65% | [5] 7.95% | [6] 19.3%

O=C1C=C(Nc2ccccc2C(=O)CC(=O)C(=O)Nc2cccc([N+](=O)[O-])c2)c2ccccc2C1=O
inactive: [1] -15.2% | [2] 12.3% | [3] -7.2% | [4] 12.3% | [5] -15.5% | [6] -7.1%

O=C(N/N=C/c1ccc(Cl)cc1Cl)c1cccc2ccccc12
inactive: [1] 8.2% | [2] -6.3% | [3] -15% | [4] -5.6% | [5] 11.6% | [6] 3.1%

O=c1cnn2c(n1)sc1ccc3ccccc3c12
inactive: [1] -11.8% | [2] -0.9% | [3] -15.4% | [4] 0.65% | [5] 26.5% | [6] 40.4%

Cc1ccc(CN(C)C)c(C(O)c2ccccc2)c1 (stereo not given)
inactive: [1] 14.9% | [2] -0.75% | [3] -0.1% | [4] 11.1% | [5] 6.6% | [6] -2.45%

CNC(=O)c1ccccc1O
inactive: [1] 21.2% | [2] 8.55% | [3] 5.65% | [4] 11.3% | [5] 5.15% | [6] 2.35%

N#Cc1c(-c2ccccc2)cn2c1[nH]c(=O)c1ccccc12
inactive: [1] 4% | [2] -6.65% | [3] 11.2% | [4] 5.45% | [5] -17.9% | [6] 1.05%

CC(=O)c1ccc2ccc3ccccc3c2c1O
inactive: [1] -3.85% | [2] -8.75% | [3] -14.3% | [4] -30.6% | [5] -8.4% | [6] 5.25%

CCN(CC)CCOc1ccc(N2Cc3cc(OC)c(OC)cc3C2=O)cc1
inactive: [1] -11.9% | [2] -7.45% | [3] -4.2% | [4] 13.5% | [5] 8.6% | [6] -13.8%

COc1ccc(CCC(=O)O)c(C(CC(=O)O)C(=O)O)c1OS(=O)(=O)c1ccc(C)cc1 (stereo not given)
inactive: [1] -21.2% | [2] -30.3% | [3] -40.5% | [4] 6.05% | [5] -33.3% | [6] -21.6%

Cc1oc([N+](=O)[O-])cc1C(=O)O
inactive: [1] 10.5% | [2] 7.5% | [3] -1.65% | [4] -69.7% | [5] -20.1% | [6] -8.25%

COc1ccc2ccccc2c1Cc1c(O)ccc2ccccc12
inactive: [1] 15.7% | [2] -4.55% | [3] 0.75% | [4] -40% | [5] -3.1% | [6] 8%

O=NN(CCCl)C(=O)/N=N/C(=O)N(CCCl)N=O
inactive: [1] 6.25% | [2] -38.9% | [3] -20.4% | [4] 15.2% | [5] -3.85% | [6] 20%

CC(C)N1CCN(c2ccncc2S(=O)(=O)N2CCCCC2)CC1
inactive: [1] -14.1% | [2] -23.2% | [3] -12.3% | [4] -5.5% | [5] -21.9% | [6] -30.4%

O=[N+]([O-])c1ccc2c(c1)nc(-c1ccccn1)n2CCc1ccncc1
active: [1] 95.2% | [2] 98.7% | [3] 99% | [4] 87% | [6] 99.2%
inactive: [5] 56.2%

N#C/C(=C\c1ccc(Cl)cc1)C(=O)c1ccccc1
inactive: [1] 9.4% | [2] 12.8% | [3] 29.8% | [4] 20.9% | [5] 6.95% | [6] 22.7%

C1=NCCCCCCCN=Cc2ccccc2NCCNc2ccccc21
inactive: [1] 29.1% | [2] 23.8% | [3] 20.4% | [4] 32.4% | [5] 38.3% | [6] 44.6%

CCc1nnc(CC)n1NCCCC(=O)O
inactive: [1] 26.3% | [2] 24.2% | [3] 20.8% | [4] 18.2% | [5] 24.9% | [6] 15.7%

O=S(=O)(O)C(CO)c1ccccc1 (stereo not given) (tested in a mixture with another compound)
inactive: [1] 5.75% | [2] 1.5% | [3] -12.9% | [4] -31.2% | [5] -28.7% | [6] 0.9%

CCCCCCCCCCCCCCCCCCN(C)C
inactive: [1] 54% | [2] 23.1% | [3] 13.8% | [4] -64.9% | [5] 46.7% | [6] 25.9%

CCCC(O)C(C)N (stereo not given)
inactive: [1] 4.3% | [2] -3.1% | [3] -2.9% | [4] -0.2% | [5] -2.25% | [6] -3.15%

Oc1c2c(c3cccc4cccc1c43)=Nc1ccccc1S2
inactive: [1] 0.25% | [2] 3.2% | [3] 6.4% | [4] -23.6% | [5] 3.3% | [6] 7.1%

O=C(C(c1ccccc1)C(C(=O)N(Cc1ccccc1)Cc1ccccc1)c1ccccc1)N(Cc1ccccc1)Cc1ccccc1 (stereo not given)
inactive: [1] -44.8% | [2] 7% | [3] -18.9% | [4] -14.3% | [5] -1.35% | [6] 28.3%

CCOC(=O)c1c(C)c2c(n1C)CCC(CCC(C)=O)C2=O (stereo not given)
inactive: [1] 5.6% | [2] 5.5% | [3] -0.4% | [4] 14.3% | [5] 6.7% | [6] 3.15%

CCOC(=O)C(=[N+]=[N-])C(=O)CN1C(=O)C2CC(C)=C(C)CC2C1O (stereo not given)
inactive: [1] -18.8% | [2] 1.15% | [3] -4.45% | [4] 1.85% | [5] -10.8% | [6] 16.9%

O=C(Nc1c(Cl)c(Cl)c2c(c1Cl)Cc1cc(Cl)ccc1-2)C(Cl)Cl
inactive: [1] 36.9% | [2] 10.7% | [3] 1.5% | [4] 26.1% | [5] 3.85% | [6] 25.4%

C=CCN(CC=C)c1ccccc1
inactive: [1] 24.1% | [2] 5.6% | [3] 25.4% | [4] 19.2% | [5] 14.6% | [6] 34.4%

O=C(N=Nc1c(O)[nH]c2ccc(Br)cc12)c1ccco1
inactive: [1] 24.2% | [2] 28.8% | [3] 43.2% | [4] 14.7% | [5] 43.2% | [6] 43%

CSC1=N[C@H](c2ccccc2)CS1
inactive: [1] 21.9% | [2] -9.85% | [3] 21.7% | [4] -3.1% | [5] 20.2% | [6] 23.4%
